About 83,000 compounds went through this panel and 20% of them were active in at least one assay; those are over-represented in the sample as a whole.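 Activity criterion: percent growth below 10, measured after cells in 96-well plates were exposed to a single compound concentration for 48 hours.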 Values without a mark were called inactive. Active and inactive are the calls of the source.
Assays:
Assay in all cases: NCI-60 one-dose screen, 48 h (100 = growth as untreated, 0 = no growth, -100 = all killed)
Settings in all cases: 10 µM unless noted
NCI-H23 lung = system: NCI-H23 lung
NCI-H226 lung = system: NCI-H226 lung
NCI-H322M lung = system: NCI-H322M lung
HOP-62 NSCLC = system: HOP-62 NSCLC
NCI-H460 lung = system: NCI-H460 lung
HOP-92 NSCLC = system: HOP-92 NSCLC
NCI-H522 lung = system: NCI-H522 lung
A549/ATCC NSCLC = system: A549/ATCC NSCLC
786-0 renal = system: 786-0 renal
COLO 205 colon = system: COLO 205 colon

Row | Compound | growth (NCI-H23 lung) | growth (NCI-H226 lung) | growth (NCI-H322M lung) | growth (HOP-62 NSCLC) | growth (NCI-H460 lung) | growth (HOP-92 NSCLC) | growth (NCI-H522 lung) | growth (A549/ATCC NSCLC) | growth (786-0 renal) | growth (COLO 205 colon)
1 | COc1ccc(-c2cc3c(C)nc(N)nc3n(C3CCC(OCCO)CC3)c2=O)cn1 (stereo not given) | 15% | -0.55% (active) | -36.4% (active) | -21.9% (active) | 6.78% (active) | -32.2% (active) | -1.92% (active) | -38.4% (active) | -24.1% (active) | -61.1% (active)
2 | Cc1cnc(Nc2ccc(OCCN3CCCC3)cc2)nc1Nc1cccc(S(=O)(=O)NC(C)(C)C)c1 | 15.8% | -61.9% (active) | 28% | -8.87% (active) | 10.4% | -72.1% (active) | -46.4% (active) | -53.6% (active) | -84.8% (active) | -67.6% (active)
3 | CCc1ccc(/C=C/c2ccc(O)c3ncccc23)[n+](C)c1 | 21% | 24.2% | 48.7% | 24.5% | 17.2% | 83.6% | 1.23% (active) | 18.3% | 89.4% | 70.9%
4 | O=C1CCC(=O)CC1 | 103% | 101% | 110% | 102% | 104% | 87.4% | 91.2% | 91.4% | 104% | 115%
5 | COc1cnc2c(c1)C(=O)c1c-2n(CCCN2CCC(O)CC2)c(=O)c2cc(Cl)ccc12 | 11.8% | 39.3% | 46.4% | 23.6% | -60.8% (active) | 77.3% | 32.4% | -65.8% (active) | 4.34% (active) | 47.1%
6 | Cc1ccc(NC(=O)c2ccc(CN3CCN(C)CC3)cc2)cc1Nc1nc(-c2cccnc2)cs1 | 68% | 38.6% | 90.2% | 60.2% | 40.3% | 93.1% | 17.7% | 39.4% | 14.5% | 16.1%
7 | C[C@]12O[C@H](C[C@]1(O)CO)n1c3ccccc3c3c4c(c5c6ccccc6n2c5c31)CNC4=O | -58.3% (active) | -68.8% (active) | -32.1% (active) | -63% (active) | -61.3% (active) | -26.3% (active) | -56.2% (active) | -29.9% (active) | -87.5% (active) | -84.9% (active)
8 | CCCCCC(=O)OCc1ccc(Cl)c(Cl)c1 | 96.2% | 100% | 96.3% | 101% | 107% | 109% | 97.5% | 103% | 104% | 106%
9 | CCN1/C(=C/C=C/c2n(-c3ccccc3)c3ccc(-c4nc5ccccc5s4)cc3[n+]2CC)N(c2ccccc2)c2ccc(-c3nc4ccccc4s3)cc21 | -0.899% (active) | 0.213% (active) | 14.5% | -7.25% (active) | -1.59% (active) | 1.91% (active) | -0.409% (active) | 3.13% (active) | 3.99% (active) | -5.05% (active)
10 | CN(c1ncccc1CNc1nc(Nc2ccc3c(c2)CC(=O)N3)ncc1C(F)(F)F)S(C)(=O)=O | -18.1% (active) | 8.79% (active) | -11.3% (active) | -13.3% (active) | -36.9% (active) | 2.42% (active) | -22.4% (active) | 2.18% (active) | 11.3% | -85.6% (active)
11 | O=C(c1ccc(F)c(F)c1Nc1ccc(I)cc1F)N1CC(O)([C@@H]2CCCCN2)C1 | 13.9% | 39.4% | 13.5% | 17.7% | 18.8% | -47.8% (active) | 18.8% | 14.2% | 29.1% | -63.9% (active)
12 | C/C(=C(/c1ccc(Cl)cc1)c1ccc(OCCN2CCCCCC2)cc1)c1ccccc1 | 74.9% | 95.8% | 93.2% | 90.3% | 76.3% | 82.6% | 72.9% | 67.8% | 82% | 15.9%
13 | CN1C/C=C\CCOc2cccc(c2)-c2ccnc(n2)Nc2cccc(c2)C1 | -56.6% (active) | -33.7% (active) | -17.7% (active) | -44.5% (active) | -73.6% (active) | -15.5% (active) | -70.1% (active) | -50.1% (active) | -85.9% (active) | -81.6% (active)
14 | COc1ccc(Cl)c(Nc2nc3ccccc3nc2NS(=O)(=O)c2cccc(NC(=O)C(C)(C)N)c2)c1 | 64.5% | 71.4% | 35.1% | 39.4% | 38% | -1.2% (active) | 49% | 32.4% | 16.7% | 21.8%
15 | CCn1cc(-c2ccnc3[nH]c(-c4cccc(CN(C)C)c4)cc23)c(-c2ccc(NC(=O)N(C)C)cc2)n1 | 17.6% | 32.3% | 38.7% | 15% | 9.19% (active) | -13.3% (active) | 6.18% (active) | 14.9% | 35.1% | -26.9% (active)
16 | CCNCCNc1cc(-c2ccc(Cl)c(Cl)c2)c(C#N)c2nc3ccccc3n12 | -72.8% (active) | -74.2% (active) | -83.5% (active) | -75.6% (active) | -71.2% (active) | -85.8% (active) | -78.1% (active) | -87.3% (active) | -84.8% (active) | -83.7% (active)
17 | Cc1cccc(NC(=O)[C@@H]2c3ccccc3C(=O)N(c3ccc(Cl)cc3)[C@H]2c2ccc(Cl)cc2)n1 | 57.9% | 55.1% | 80.8% | 53.1% | 52.5% | 42% | 38.7% | 23.6% | 61.2% | 30.7%
18 | Cc1ccsc1C(NC(=O)c1ccccc1)c1cc(Cl)c2cccnc2c1O (stereo not given) | 28.1% | 38.5% | 32% | 15% | 7.44% (active) | 35% | 9.39% (active) | 14.3% | 18.2% | 11.7%
19 | CCN(CC)CCNC(=O)c1c(C)[nH]c(/C=C2\C(=O)Nc3ccc(F)cc32)c1C | 21.4% | 51.1% | 31.4% | 26% | 1.9% (active) | 30.3% | -46% (active) | 0.0489% (active) | -63.8% (active) | -80.3% (active)
20 | O=C(COc1ccc(/C=C2\Cc3ccc(Cl)cc3C2=O)cc1)Nc1nccs1 | 88.9% | 98.4% | 118% | 101% | 95.2% | 77.5% | -7.85% (active) | 83.7% | 95.8% | 124%
21 | CSC1=C(N)C(=O)c2[nH]cc(CO)c2C1=N | -29.3% (active) | -65.3% (active) | -97.2% (active) | -72.1% (active) | -59.2% (active) | -71.7% (active) | -43.4% (active) | -57.4% (active) | -70.1% (active) | -77.6% (active)
22 | c1ccc2c(c1)CCN(NCCN1CCCC1)C2 | 86.7% | 88.8% | 98.2% | 75.4% | 107% | 80.4% | 91.3% | 85.5% | 101% | 91.8%
23 | Cc1cn(-c2cc(NC(=O)c3ccc(C)c(Nc4nccc(-c5cccnc5)n4)c3)cc(C(F)(F)F)c2)cn1 | 49.2% | 67.1% | 69.3% | 47.5% | 63.7% | 70.7% | 41.5% | 45.5% | 71.4% | 19.8%
24 | O=C1/C(=C\c2cccc(OCCCCCOc3ccc(Cl)cc3)c2)N=C2SCCCN12 | 35% | 60.3% | 101% | 71.1% | 60.7% | 48.1% | 32.6% | 45.5% | 72.6% | 60.1%
25 | Cc1nc2ccc(-n3ncc(C(=O)c4cc5ccccc5[nH]4)c3N)cc2[nH]1 | 74% | 48.4% | 86.5% | 55.9% | 5.14% (active) | 74.8% | 36.5% | 36.9% | 55.2% | 38.7%
26 | CN(C)CCn1c(=O)c2c3cc4c(cc3n(CCN(C)C)c2c2ccc(Cl)cc21)OCO4 | 36.9% | 55% | 49.1% | 26.3% | 12.7% | 65.9% | 44.5% | 31.7% | 61.1% | 27%
27 | COc1cc(C2CC(c3ccc(Cl)cc3)=NN2c2ccc(Cl)cc2)cc(OC)c1OC (stereo not given) | 97.4% | 88.4% | 91.1% | 100% | 97.1% | 57.7% | 88.9% | 93.9% | 98.8% | 91.4%

From PubChem BioAssay (NCI)
